# Source: PubChem BioAssay AID1490 (National Center for Advancing Translational Sciences (NCATS), 2009)
# About 11,000 (3.5%) of roughly 310,000 compounds were called active. Another 4% or so got no clear call; they are omitted. Calls follow the shape of the dose curve; as a rule, active = well fitted inhibition curve with a large enough effect; inconclusive = small, poorly fitted or top-dose-only effect, or another doubt; inactive = no such curve, though single readings can be large or run the other way. Shown is part of a subset that was picked to be rich in actives. More than one record can exist for a structure, and the calls need not agree.
# Molecular target: 4'-phosphopantetheinyl transferase ffp (Bacillus subtilis) (UniProt Q9F4F7)
# Experiment: qHTS Assay for Inhibitors of Bacillus subtilis Sfp phosphopantetheinyl transferase (PPTase);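 also: the enzyme is Sfp with the accession as filed and its product quenches rhodamine fluorescence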;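 as to largest response in the series, negative = inhibition: 0% = enzyme reaction without inhibitor and -100% = no enzyme wells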
# Settings: Biochemical Sfp PPTase activity
# Procedure, shortened: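 With Hepes-Na pH 7.6 buffer containing 10 mM MgCl2, Sfp (15 nM) modified BHQ-2-YbbR (12.5 uM) using rhodamine-CoA (5 uM). Two reads 30 minutes apart at 525/598 nm yielded each well's rate.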
# Potency is read from the fitted curve at half-maximal effect.
SMILES,"largest response in the series, negative = inhibition",Potency
O=C(O)[C@@H](S)[C@H](S)C(=O)O,,1.12 µM (active)
CNC(=O)[C@]1(C(F)(F)F)C[C@H](CCc2ccccc2)CCCO1,-10.7% (inactive),
C=C(Cl)COC(=O)C1C2C=CC(C2)C1C(=O)O (stereo not drawn),-7.02% (inactive),
Cc1cccc(NC(=O)CSCC(=O)Nc2nnc(C3CC3)s2)c1,-4.58% (inactive),
N#Cc1ccccc1CN1C(=O)S/C(=C/c2cccn2-c2cccc(C(=O)O)c2)C1=O,-18.1% (inactive),
O=S(=O)(Nc1ccc2cn[nH]c2c1)c1ccccc1,14.6% (inactive),
CC(C)(C)OC(=O)CNC(=O)c1[nH]cnc1C(=O)N[C@@H](Cc1ccccc1)C(=O)OCc1ccccc1,19.7% (inactive),
O=C(N/N=C/c1c[nH]c2ccccc12)c1ccccc1O,16.9% (inactive),
CCc1ccc(OCC(=O)OC(C)C(=O)NC2CC2)cc1 (stereo not drawn),6.01% (inactive),
NC(=O)C[C@@H]1NC(=O)CNC(=O)c2cc([N+](=O)[O-])cc(I)c2NCCC(C(N)=O)NC1=O (stereo partly drawn),-12.4% (inactive),
O=C(Cn1nnc(-c2ccccc2)n1)N/N=C/c1ccc(-c2ccc(Cl)cc2)o1,25.9% (inactive),
COc1ccc(NC(=O)c2cccc(Cl)c2)c[n+]1[O-],-0.333% (inactive),
CC(=O)Nc1c2c(nn1-c1ccc(C)cc1C)CS(=O)C2 (stereo not drawn),9.45% (inactive),
Cc1cc(NS(=O)(=O)c2ccc(NC(=O)C(C)Oc3cccc(C)c3C)cc2)nc(C)n1 (stereo not drawn),8.85% (inactive),
Cc1cccc(OCc2ccc(C(=O)Nc3ccc(F)cc3)cc2)c1,10.4% (inactive),
O=S(=O)(c1ccc(-c2ccno2)s1)N1CCCCC1,11.8% (inactive),
Cc1nc(NC(=O)c2ccc3c(c2)OCCO3)ccc1Br,-0.776% (inactive),
CC(=O)c1cccc(OCc2cc(C(=O)NC(C)Cc3cccnc3)no2)c1 (stereo not drawn),16.6% (inactive),
CCCn1c(SCC(=O)c2ccc3c(c2)OCCO3)nnc1C(C)C,,79.4 µM (active)

SMILES,"largest response in the series, negative = inhibition",Potency
COc1cc(OC)cc(C(=O)NCCCn2ccnc2)c1,5.91% (inactive),
CCC(c1nnnn1C1CCCC1)N1CCN(C(=O)c2ccco2)CC1 (stereo not drawn),6.92% (inactive),
O=C(CSc1nnc(-c2cccnc2)n1Cc1ccco1)c1ccc(Cl)c(Cl)c1,,28.2 µM (active)
O=C1NC(=O)C(c2ccc(Cl)cc2)N1 (stereo not drawn),-0.697% (inactive),
N#CC1=C(N)C(C#N)(C#N)[C@H](c2ccsc2)[C@H]2COCC=C12,,2.51 µM (active)
Cc1cc([N+](=O)[O-])c(N2CCC[C@@H]2C(=O)O)c([N+](=O)[O-])c1,0.854% (inactive),
CN1CCN(CCCCOc2ccccc2-c2ccccc2)CC1,,56.2 µM (active)
COc1ccc(NC(=O)CN2C(=O)COc3ccc(S(=O)(=O)N4CCOCC4)cc32)c(OC)c1,15.2% (inactive),
CCOc1ccc(C(=O)Nc2ccc(CN3CCOCC3)cc2)cc1Cl,8.41% (inactive),
CN(Cc1ccccc1)C(=O)CSc1nc2ccccc2[nH]1,9.63% (inactive),
Cc1cc(-c2ccc(S(=O)(=O)N3CCN(c4cccc(C(F)(F)F)c4)CC3)s2)on1,8.41% (inactive),
CCN(CC(=O)Nc1ccc(Cl)c(S(=O)(=O)N(C)C)c1)Cc1nc2ccccc2c(=O)[nH]1,-31.5% (inactive),
CCCn1c2ccccc2c2cnn(CC(=O)NCCCN3CCCCC3CC)c(=O)c21 (stereo not drawn),4.88% (inactive),
COc1ccc(C(=O)Nc2cc(C)c(NC(=O)c3ccccc3OC)cn2)cc1,-0.964% (inactive),
Cc1ccc(S/C(=N\S(=O)(=O)c2ccc(Cl)cc2)c2ccccc2)cc1,,56.2 µM (active)
CCN1C(=O)/C(=C2/Sc3ccccc3N2CCCS(=O)(=O)O)SC1=S,8.36% (inactive),79.4 µM (active)
Cc1ccc(C(=O)Nc2cccc3ncccc23)cc1[N+](=O)[O-],9.98% (inactive),
COc1cc(=O)[nH]c(=O)n1C(=O)Cc1ccccc1,9.86% (inactive),
CCc1cc(=O)oc2c(C)c(OCC(=O)N3CC[C@@]4(O)CCCC[C@H]4C3)ccc12,6.44% (inactive),

SMILES,"largest response in the series, negative = inhibition",Potency
C[n+]1ccccc1C1CCCC/C1=N\Nc1ccc([N+](=O)[O-])cc1[N+](=O)[O-] (stereo not drawn),-1.83% (inactive),
CCOc1ccccc1NC(=O)Cn1ncc2ccc([N+](=O)[O-])cc21,-5.95% (inactive),
O=S(=O)(NCCNS(=O)(=O)c1ccccc1)c1ccccc1,14.7% (inactive),
COc1ccc(S(=O)(=O)NCC(=O)NCc2cc(=O)n(C)c(=O)n2C)cc1F,14.7% (inactive),
Cc1cccc(C)c1OCC(=O)NC(Cc1c[nH]c2ccccc12)C(=O)O (stereo not drawn),12.2% (inactive),
COc1ccc2[nH]c(=O)c(CN(Cc3nnnn3CCc3ccccc3)CC3CCCO3)cc2c1 (stereo not drawn),0.899% (inactive),
COC(=O)c1[nH]c2cccc(C)c2c1NC(=O)CN1CCCc2ccccc21,-4.7% (inactive),
CCOC(=O)C1=C(C)NC(=O)N(C(C)=O)C1c1ccc(Cl)cc1 (stereo not drawn),19% (inactive),
CCN1/C(=C/C(=S)Nc2ccccc2)Sc2ccccc21,,14.1 µM (active)
Cc1ccc(-c2cc(C(=O)N/N=C/C=C/c3ccco3)c3ccccc3n2)cc1C,,28.2 µM (active)
CCOc1ccc2nc(NCCNS(=O)(=O)c3ccccc3)c(C#N)cc2c1,,79.4 µM (active)
O=c1[nH]c(-c2ccccc2)c(-c2ccccc2)[nH]1,2.86% (inactive),
CCn1c(CC(=O)Nc2ccccc2C)nnc1SCC(=O)NC1=NCCS1,7.23% (inactive),
Cc1ccc(C(=O)NNC(=O)c2cc3cc4ccccc4nc3s2)cc1,-2.23% (inactive),
Cc1cc(=O)[nH]c(Nc2cccc(Br)c2)n1,-3.95% (inactive),
O=C1CSC(c2ccc(Cl)cc2)N1 (stereo not drawn),,79.4 µM (active)
COCCN1CCn2c(nc3cc(NS(C)(=O)=O)ccc32)C1,11.6% (inactive),
CSc1nccc(NC(=O)c2ccc(C(C)(C)C)cc2)n1,-8.43% (inactive),
O=C(Nc1sc2c(c1-c1nc3ccccc3[nH]1)CCCC2)C1CC1,11.4% (inactive),
